{
  "source": "PubChem BioAssay AID1964107",
  "about": "(National Center for Advancing Translational Sciences (NCATS), 2024)",
  "note": "Among all 31,000 compounds or so, about 360 (1.2%) were called active. Not shown: some 8% with an inconclusive outcome. Only a selection was taken, and actives are over-represented in it overall. Values without a mark were called inactive. Calls follow the shape of the full dose curve. % is scaled to controls: 0 for no effect and ±100 for the full control effect; potency is read from the fitted curve at half-maximal effect.",
  "data": [
    {"target": "Polyprotein P1234 (Chikungunya virus (strain S27-African prototype)) (UniProt Q8JUX6)", "sequence (Q8JUX6 whole entry, looked up)": "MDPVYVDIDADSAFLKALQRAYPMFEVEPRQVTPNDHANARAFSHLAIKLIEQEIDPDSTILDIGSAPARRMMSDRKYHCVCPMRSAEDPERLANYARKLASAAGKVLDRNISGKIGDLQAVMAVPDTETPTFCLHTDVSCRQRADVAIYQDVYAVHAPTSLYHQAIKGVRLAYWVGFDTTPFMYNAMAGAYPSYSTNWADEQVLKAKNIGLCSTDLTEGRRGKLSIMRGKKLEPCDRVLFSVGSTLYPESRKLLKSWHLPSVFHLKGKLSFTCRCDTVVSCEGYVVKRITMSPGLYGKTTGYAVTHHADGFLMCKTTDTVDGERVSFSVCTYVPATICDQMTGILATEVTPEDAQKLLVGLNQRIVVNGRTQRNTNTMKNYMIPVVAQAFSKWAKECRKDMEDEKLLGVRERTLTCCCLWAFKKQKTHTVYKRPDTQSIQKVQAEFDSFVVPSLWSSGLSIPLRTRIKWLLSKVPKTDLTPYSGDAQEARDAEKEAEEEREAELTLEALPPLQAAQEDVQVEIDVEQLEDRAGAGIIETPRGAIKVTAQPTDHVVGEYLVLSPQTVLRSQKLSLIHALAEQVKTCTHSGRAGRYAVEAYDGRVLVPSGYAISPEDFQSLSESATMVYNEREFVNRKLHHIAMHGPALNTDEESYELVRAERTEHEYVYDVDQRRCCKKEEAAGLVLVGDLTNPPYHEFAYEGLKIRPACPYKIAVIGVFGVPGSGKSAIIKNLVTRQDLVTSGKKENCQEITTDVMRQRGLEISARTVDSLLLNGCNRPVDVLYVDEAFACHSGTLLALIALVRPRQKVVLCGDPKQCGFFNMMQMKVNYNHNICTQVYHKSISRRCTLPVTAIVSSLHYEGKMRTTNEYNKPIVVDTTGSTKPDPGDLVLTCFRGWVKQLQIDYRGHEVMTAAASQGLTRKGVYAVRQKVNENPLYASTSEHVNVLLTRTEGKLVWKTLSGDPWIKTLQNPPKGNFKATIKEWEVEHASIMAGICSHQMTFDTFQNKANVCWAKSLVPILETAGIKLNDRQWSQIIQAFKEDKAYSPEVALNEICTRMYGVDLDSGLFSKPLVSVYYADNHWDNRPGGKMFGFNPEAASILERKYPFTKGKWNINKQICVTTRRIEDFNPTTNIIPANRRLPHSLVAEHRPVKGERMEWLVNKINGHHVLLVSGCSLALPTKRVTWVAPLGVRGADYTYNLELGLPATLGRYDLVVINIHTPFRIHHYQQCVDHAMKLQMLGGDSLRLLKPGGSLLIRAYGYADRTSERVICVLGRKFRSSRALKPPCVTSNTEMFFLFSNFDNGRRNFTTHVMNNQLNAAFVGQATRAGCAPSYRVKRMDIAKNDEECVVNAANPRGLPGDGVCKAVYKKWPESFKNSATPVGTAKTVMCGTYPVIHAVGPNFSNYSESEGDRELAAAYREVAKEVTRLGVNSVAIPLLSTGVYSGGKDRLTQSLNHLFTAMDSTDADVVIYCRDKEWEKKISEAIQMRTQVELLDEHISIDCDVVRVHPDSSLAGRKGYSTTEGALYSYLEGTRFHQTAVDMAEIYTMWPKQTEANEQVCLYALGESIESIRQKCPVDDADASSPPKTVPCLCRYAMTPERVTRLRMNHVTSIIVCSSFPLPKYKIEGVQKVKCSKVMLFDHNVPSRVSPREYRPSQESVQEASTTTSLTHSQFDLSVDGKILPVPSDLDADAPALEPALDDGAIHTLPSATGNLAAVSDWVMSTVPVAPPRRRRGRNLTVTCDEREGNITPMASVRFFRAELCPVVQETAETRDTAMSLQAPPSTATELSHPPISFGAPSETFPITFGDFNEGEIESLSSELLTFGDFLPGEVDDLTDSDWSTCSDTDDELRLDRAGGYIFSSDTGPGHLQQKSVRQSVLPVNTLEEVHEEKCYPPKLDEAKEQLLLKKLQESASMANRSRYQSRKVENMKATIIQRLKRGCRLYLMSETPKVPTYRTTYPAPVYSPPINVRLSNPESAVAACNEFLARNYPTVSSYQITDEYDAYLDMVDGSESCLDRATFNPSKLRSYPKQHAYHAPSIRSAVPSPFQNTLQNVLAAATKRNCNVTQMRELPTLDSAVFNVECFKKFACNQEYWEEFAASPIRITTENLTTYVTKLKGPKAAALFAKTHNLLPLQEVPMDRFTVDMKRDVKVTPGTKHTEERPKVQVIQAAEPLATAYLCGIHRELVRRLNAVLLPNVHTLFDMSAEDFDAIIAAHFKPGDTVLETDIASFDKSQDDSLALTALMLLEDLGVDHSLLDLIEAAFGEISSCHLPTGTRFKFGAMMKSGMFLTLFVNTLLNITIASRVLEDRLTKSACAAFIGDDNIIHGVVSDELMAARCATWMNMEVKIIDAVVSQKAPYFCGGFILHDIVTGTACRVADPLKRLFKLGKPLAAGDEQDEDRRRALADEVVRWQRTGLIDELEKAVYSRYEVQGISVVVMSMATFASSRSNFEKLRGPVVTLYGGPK", "test": "Primary qHTS for inhibitors of NSP2Pro chikungunya virus (CHIKV); also: nearly all actives have a fitted effect of over 60% in size", "details": "FRET peptide cleavage, fluorescence 1 h; series mostly up to 24.9 µM; activity change, negative = inhibition: at the top concentration", "from_the_text": "PI: Natalia J. Martinez Ph.D. National Center for Advancing Translational Sciences (NCATS), National Institute of Health (NIH), Rockville, Maryland Chikungunya virus (CHIKV) is a mosquito-borne RNA virus that has emerged as one of the most important global arboviral threats in the last decade. Although the first CHIKV vaccine has recently been FDA approved for use in healthy adults at increased risk, to date, there are no available antiviral drugs for CHIKV infection. CHIKV nsP2 protease plays a crucial role in the processing of the viral polypeptide precursor to release enzymes required for viral replication, thus making it a promising drug target for antiviral discovery. Here, we established a high-throughput pipeline to identify small molecule inhibitors of nsP2 proteolytic activity. The pipeline is composed of a suite of 1,536-well in vitro assays to support quantitative high-throughput (qHTS) screening campaigns. Specifically, we developed a fluorescence resonance energy transfer (FRET)-based assay using a fluorogenic peptide substrate encompassing an endogenous cleavage site and purified recombinant protease domain (nsP2pro). Using this assay, we interrogated ~37,000 small molecules, including those in drug repurposing libraries as well as chemically diverse and medicinal chemistry-friendly compounds. Hits were selected for follow-up validation against full-length nsP2 and an additional peptide. FRET-based 1,536-well assays for papain, hepatitis C virus NS3-4A, and human furin proteases were implemented to characterize compound selectivity. […] Novel compounds were identified to be potential nsP2 inhibitors and molecular docking analyses were performed to explain the binding mode of selected hits. In vitro antiviral activity was evaluated for a subset of compounds using a high-throughput CHIKV infection assay. To our knowledge, the pipeline presented here is unprecedented for CHIKV antiviral discovery research.\nPROTOCOL TABLE (as described by Inglese J, Shamu CE and Guy RK. 2007) SEQUENCE No. (e.g., 1, 2, 3, etc.); […] (e.g., Cells, Incubation, Reagent, etc.); VALUE; DESCRIPTION. 1; Control / Compound; 20 nL; Echo 655 acoustic dispenser, Greiner 1536-well solid bottom black plate. 2; Enzyme; 4 uL; BioRAPTR FRD liquid dispenser (Beckman Coulter). 3; Incubation; 15 min; room temperature. 4; Reagent; 4 uL; 2.5 uM Peptide 2 substrate. 5; Incubation; 1 hr; room temperature. 6; Detection; Fluorescence; WiewLux microplate reader (PerkinElmer), 525 nm excitation, 598/25 nm emission. NOTES (numbers refer to sequence numbers above). 1. Briefly, 20 nL DMSO, positive control ZnAc (20nM final concentration), and test compounds were transferred into a 1,536-well solid bottom black plate (789176-F, Greiner One) via Echo 655 acoustic dispenser (Beckman Coulter). For primary screens, compounds were tested at 7 concentrations, 1:3 dilution points ranging from 25 uM to 34 nM. Follow-up confirmatory screens were carried out at 11 concentrations, 1:3 dilution points from 25 uM to 0.42 nM. 2. Four uL nsP2pro enzyme mix (150 nM final concentration) in 10 mM Tris-HCl pH 8.0 with 0.01% Tween 20 assay buffer was dispensed into the plate using a BioRAPTR FRD liquid dispenser (Beckman Coulter). 3. The plate was incubated at room temperature (protected from light) for 15 min 4. Four microliter of peptide 2 substrate (2.5 uM final concentration) in assay buffer was added to the plate. 5. After 1 hour, plates were immediately read on a ViewLux high-throughput CCD imager (Exposure = 10 sec, Gain = High, Speed = Slow, Binning = 2X). The above assay was also incorporated in the NCATS HTS facility41, which allowed for robotic liquid and compound dispensing, microplate handling, and fluorescence reading.. REFERENCE: Inglese J, Shamu CE and Guy RK, Reporting data from high throughput screening of small molecule libraries, Nature Chemical Biology, 2007, 3(8): 438-441. doi.org/10.1038/nchembio0807-438.", "values": [
      {"smiles": "O=C(CSc1ncc(CO)n1Cc1ccc(Cl)cc1)NCc1ccc(F)cc1", "activity change, negative = inhibition": "-6.18%"},
      {"smiles": "CCCC12CN3CC(CCC)(CN(C1)C3c1c[nH]c3ccc(OC)cc13)C2=O", "note": "(configuration not stated)", "activity change, negative = inhibition": "8.29%"},
      {"smiles": "CCOC(=O)c1ccc(NC(=O)c2c(NCc3cccc(OC)c3)sc3c2CCC3)cc1", "activity change, negative = inhibition": "-14.3%"},
      {"smiles": "COc1ccc(/C=C2/C(=O)Nc3ccccc32)cc1O", "outcome": "inactive"},
      {"smiles": "CC(C)Oc1cccc(-c2cnc(N3CCC(C(N)=O)CC3)s2)c1", "activity change, negative = inhibition": "0.0009%"},
      {"smiles": "Cn1c(C(=O)N2CCC(C(=O)N3CCN(c4ccccc4)CC3)CC2)cc2sccc21", "activity change, negative = inhibition": "3.22%"},
      {"smiles": "Cc1cc(C(=O)NC2CC(c3cc(=O)[nH]cn3)C2)cc(S(N)(=O)=O)c1C", "note": "(configuration not stated)", "activity change, negative = inhibition": "1.79%"},
      {"smiles": "Cc1ncc([N+](=O)[O-])n1C[C@H](O)CN1CCOCC1", "activity change, negative = inhibition": "11.8%"},
      {"smiles": "N#Cc1ccc(-c2ccc(NC(=O)c3cccs3)cn2)cc1", "activity change, negative = inhibition": "4.86%"},
      {"smiles": "O=C(N[C@@H]1CCOC[C@H]1OCCO)c1ccc2c(c1)ncn2CCO", "activity change, negative = inhibition": "-3.4%"},
      {"smiles": "CCOC(=O)c1cc2c(=O)n3ccccc3nc2n(CCCOC)c1=NC(=O)C(C)Oc1ccccc1", "note": "(configuration not stated)", "activity change, negative = inhibition": "-15%"},
      {"smiles": "CN(C(=O)c1ccc2c(c1)N(Cc1cccc(Cl)c1)C(=O)c1ccccc1S2=O)C1CCCCC1", "note": "(configuration not stated)", "activity change, negative = inhibition": "-7.42%"},
      {"smiles": "CCCNC(=O)C(CC)n1nc(CC)n2c(cc3oc(C)cc32)c1=O", "note": "(configuration not stated)", "activity change, negative = inhibition": "-23%"},
      {"smiles": "CCS(=O)(=O)N1CCc2cc(C(=O)NCc3ccc(OC)cc3)ccc21", "activity change, negative = inhibition": "-17.8%"},
      {"smiles": "CNC(=O)[C@@H](Cc1ccccc1)N1CCC[C@H]1C(=O)NCC1CC1", "activity change, negative = inhibition": "-2.23% [at 39.2 µM]"},
      {"smiles": "Cc1c(P(=S)(c2ccccc2)c2ccccc2)[n+]2ccccc2n1CCCCc1ccccc1", "outcome": "inactive"},
      {"smiles": "O=C(Nc1ccc2ncnc(N3CCCCC3)c2c1)C1CCCCC1", "outcome": "inactive"},
      {"smiles": "COc1cc(C(C)=O)ccc1O[C@@H]1O[C@H](CO[C@@H]2OC[C@@H](O)[C@H](O)[C@H]2O)[C@@H](O)[C@H](O)[C@H]1O", "activity change, negative = inhibition": "-10.4% [at 10 µM]"},
      {"smiles": "COCc1nc(C2CC(N)C2)cc(N2CCC(Cn3cccn3)CC2)n1", "note": "(configuration not stated)", "activity change, negative = inhibition": "-3.16%"},
      {"smiles": "CC(=O)c1ccc(NS(=O)(=O)c2ccc(-c3cc(C)no3)s2)cc1", "activity change, negative = inhibition": "-10.1%"},
      {"smiles": "O=C(Nc1nc(-c2ccccc2)cs1)c1ccncc1NS(=O)(=O)c1ccc(-c2ccccc2)cc1", "outcome": "inactive"},
      {"smiles": "COc1ccc2oc(=O)c(-c3cn4c(n3)sc3cc(OC)ccc34)cc2c1", "activity change, negative = inhibition": "-19.8%"},
      {"smiles": "COC(=O)c1c(NC(=O)CCCOc2ccccc2)sc2c1CCC(C)C2", "note": "(configuration not stated)", "activity change, negative = inhibition": "-57.2%"},
      {"smiles": "O=C(Nc1ccc(O)c(-c2nc3ccccc3o2)c1)c1ccc(-c2cccc(Cl)c2)o1", "activity change, negative = inhibition": "-11.1%"},
      {"smiles": "CC(C)NC(=O)NCC1Cn2cccc2C(=O)N1Cc1ccccc1", "note": "(configuration not stated)", "activity change, negative = inhibition": "-12.1%"},
      {"smiles": "CCOc1ccc(N(Cc2ccccc2)C(=O)c2nc(S(C)(=O)=O)ncc2Cl)cc1", "Potency": "5.01 µM (active)"},
      {"smiles": "Cc1cn2nc(C(=O)NC3CCCC3)cc2c(N2CCSCC2)n1", "outcome": "inactive"},
      {"smiles": "Cc1nc(CNC(=O)[C@H]2CCC[C@@H](O)C2)nc2c1CCCC2", "activity change, negative = inhibition": "1%"},
      {"smiles": "CCOCCOC1CCN(S(=O)(=O)c2ccc(OC)cc2)CC1", "outcome": "inactive"},
      {"smiles": "COc1ccc(CCn2cc3c(c2-c2ccc(Br)cc2)c(=O)n(C)c(=O)n3C)cc1OC", "activity change, negative = inhibition": "-19.2%"},
      {"smiles": "Cc1ccc(CN(C(=O)c2ccccc2[N+](=O)[O-])c2ccccn2)cc1", "activity change, negative = inhibition": "-12.2%"},
      {"smiles": "CCOC(=O)N1CCc2c(sc3c2c(=O)n(Cc2ccccc2)c(=O)n3CC(=O)Nc2cccc(C)c2)C1", "activity change, negative = inhibition": "-10.2%"},
      {"smiles": "Cc1ccc(CNC(=O)CSC2=Nc3ccccc3C3=NC(C)C(=O)N23)cc1", "note": "(configuration not stated)", "activity change, negative = inhibition": "-15%"},
      {"smiles": "CCN(c1ncnc2c1cnn2-c1ccc(C)cc1)C1CCCCC1", "activity change, negative = inhibition": "-18.5%"},
      {"smiles": "CCC(C)C(=O)O[C@H]1[C@@H](OC(=O)c2ccoc2)C[C@](C)(O)[C@]23OC(C)(C)[C@H](C[C@H](OC(=O)c4ccoc4)[C@]12COC(C)=O)[C@H]3OC(C)=O", "note": "(some centres not stated)", "activity change, negative = inhibition": "-3.85% [at 10 µM]"},
      {"smiles": "O=C(CSc1nccn1C1CCCC1)Nc1cc(C(F)(F)F)ccc1Cl", "activity change, negative = inhibition": "-12.2%"},
      {"smiles": "O=C1C(F)N([S+](=O)([O-])c2ccc3c(c2)OCCO3)CCN1[S+](=O)([O-])c1c(F)cccc1F", "note": "(configuration not stated)", "outcome": "inactive"},
      {"smiles": "CCC(=O)N1CCc2cc(Br)cc(S(=O)(=O)CCC(=O)NCc3ccccc3OC)c21", "activity change, negative = inhibition": "-13.4%"},
      {"smiles": "Cc1nn(Cc2ccccc2Cl)c(C)c1CN(C)CC(O)COc1ccc(Cl)cc1", "note": "(configuration not stated)", "activity change, negative = inhibition": "0.58%"},
      {"smiles": "CCOCCCNC(=O)c1cc2c(=O)n3ccccc3nc2s1", "activity change, negative = inhibition": "-12%"},
      {"smiles": "COc1cccc(Nc2ccc(N3CCN(C(C)=O)CC3)cc2)c1OC", "outcome": "inactive"},
      {"smiles": "COC([CH2][Hg])CNC(=O)c1ccccc1OCC(=O)O", "note": "(configuration not stated)", "Potency": "1.49 µM (active)"},
      {"smiles": "COc1ccc(CCNC(=O)C(=O)NCC(c2ccco2)S(=O)(=O)c2cccs2)cc1OC", "note": "(configuration not stated)", "activity change, negative = inhibition": "-13.2%"},
      {"smiles": "FC(F)(F)c1cc(Nc2nc3ccccc3c3nncn23)ccc1Cl", "activity change, negative = inhibition": "-5.64%"},
      {"smiles": "CC(Nc1ncnc2ccc(-c3ccc4c(c3)OCO4)cc12)c1ccco1", "note": "(configuration not stated)", "outcome": "inactive"},
      {"smiles": "CC(C)NC(=O)c1nn(-c2ccccc2F)nc1CO", "activity change, negative = inhibition": "0.972%"},
      {"smiles": "C[C@@H]1O[C@@H](O[C@@H]2[C@@H](O)[C@H](O[C@@H]3[C@@H](O)[C@@H](O)[C@H](O[C@H]4[C@H](OC(=O)[C@]56CCC(C)(C)C[C@H]5C5=CCC7[C@@]8(C)C[C@H](O)[C@H](O[C@@H]9O[C@@H](C)[C@H](O)[C@@H](O)[C@H]9O)[C@@](C)(CO)C8CC[C@@]7(C)[C@]5(C)C[C@H]6O)O[C@H](C)[C@H](O)[C@@H]4O)O[C@H]3C)OC[C@H]2O)[C@H](O)[C@H](O)[C@H]1O", "note": "(some centres not stated)", "activity change, negative = inhibition": "10.2% [at 5.1 µM]"}
    ]}
  ]
}
